About 5,800 (36%) of roughly 16,000 compounds were called active. Inconclusive results (about 23%) are left out. Calls come from the whole dose curve; as a rule, active = well fitted curve in the direction sought with a large enough effect; inconclusive = small, poorly fitted or top-dose-only effect, or effect the other way; inactive = no such curve, though single readings can be large or run the other way. The list shows a part of the results.
Target: Cytochrome P450 2C19 (Homo sapiens) (UniProt P33261)
Test: Cytochrome panel assay with activity outcomes
Conditions: recombinant CYP, pro-luciferin dealkylation, luminescence, p450-cyp2c19; series mostly up to 57.1 µM; activity, negative = inhibition: at the top concentration
% is set by controls: 0 for no effect and ±100 for the full control effect.

Chain of Cytochrome P450 2C19 (Homo sapiens) (P33261 whole entry, looked up): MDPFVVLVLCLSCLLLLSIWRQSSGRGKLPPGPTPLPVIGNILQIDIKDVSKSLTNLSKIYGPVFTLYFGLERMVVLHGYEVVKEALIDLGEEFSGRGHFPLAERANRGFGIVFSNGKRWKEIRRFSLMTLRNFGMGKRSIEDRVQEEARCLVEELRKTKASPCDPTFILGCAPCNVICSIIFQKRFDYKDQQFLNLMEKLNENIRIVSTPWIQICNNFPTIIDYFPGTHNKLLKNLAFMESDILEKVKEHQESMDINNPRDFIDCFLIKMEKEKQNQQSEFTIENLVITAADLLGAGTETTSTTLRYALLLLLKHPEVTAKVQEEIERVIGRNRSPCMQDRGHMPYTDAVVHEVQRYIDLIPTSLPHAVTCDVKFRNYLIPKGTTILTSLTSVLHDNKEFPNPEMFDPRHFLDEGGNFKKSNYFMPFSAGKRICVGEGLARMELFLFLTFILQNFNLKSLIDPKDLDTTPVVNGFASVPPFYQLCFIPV

SMILES | AC50 | activity, negative = inhibition
O=c1c2c(-c3ccc(Cl)cc3)csc2nc2n1CCC2 | 8910 nM (active) | –
CCCNC(=O)OC[C@@H]1O[C@H](CCO/N=C2\c3cc(OC)ccc3O[C@H](c3cccc(OC)c3)[C@H]2O)C=C[C@@H]1Oc1ccc(OC)cc1 | 1580 nM (active) | –
COc1ccc(O[C@H]2C=C[C@@H](c3ccccc3)O[C@H]2CO/N=C(/C)CCC(=O)OC[C@@H]2O[C@H](c3ccccc3)C=C[C@@H]2Oc2ccc(OC)cc2)cc1 | 100 nM (active) | –
CC1(C)OC[C@@H]2O[C@H](n3cnc4c(N)nc(Cl)nc43)[C@@H](OS(C)(=O)=O)[C@@H]2O1 | – | 8% [at 11.4 µM] (inactive)
CCNc1ncc2nc(-c3cccs3)c(=O)n(CCc3ccccc3)c2n1 | – | -40.1% (inactive)
N[C@@H](CC1=CS(=O)(=O)c2ccc(Cl)cc21)C(=O)O | – | -36.6% [at 11.4 µM] (inactive)
CCNc1ncc2nc(-c3ccc(F)cc3)c(=O)n(CCOC)c2n1 | – | 26.9% (inactive)
O=C(c1ccco1)N1CCC2(CC1)CCN(c1ccc(-c3ccccc3)cc1)CC2 | – | -2.45% (inactive)
Cc1ccc(S(=O)(=O)NCCSc2nnnn2C)cc1 | 5010 nM (active) | –
O=C(O)c1ccccc1-c1ccccc1C(=O)Nc1ccc2c(c1)Cc1cc(F)ccc1-2 | – | -34% [at 11.4 µM] (inactive)
CCSc1nc2c(c(=O)[nH]1)C(c1ccncc1)C(C(=O)OC(C)C)=C(C)N2 (stereo unspecified) | 708 nM (active) | –
Cc1ccc(C(=O)NNC(=O)CSc2nnc3c(n2)[nH]c2ccc(F)cc23)cc1 | – | -27.4% (inactive)
COc1ccc(NC(=O)c2ccc(C(=O)c3cc(OC)ccc3OC)cc2)cc1 | – | 9.75% (inactive)
COn1c(SCc2cccc(Cl)c2)nc2ccccc2c1=O | 2240 nM (active) | –
CC(=O)O[C@H]1C2=CO[C@H](C)[C@H]3[C@H]4C5=C([C@H](O)[C@H]6O[C@@H]6C5=O)[C@H](O[C@H]4C)[C@@]23C(=O)[C@H]2O[C@@H]21 | – | 11.4% [at 11.4 µM] (inactive)
O=C(c1cccc(F)c1)N1CCC2(CCN(Cc3cc(C(F)(F)F)cc(C(F)(F)F)c3)CC2)CC1 | – | 22.7% (inactive)
O=C(Nc1cccc(F)c1)N1CC[C@@]2(CCCNC2)C1 | – | -4.59% (inactive)
O=C1c2ccccc2C(=O)N1CCCSc1ccccc1 | 631 nM (active) | –
O=C(CSCc1cccc(Br)c1)N/N=C/c1ccc2c(c1)OCO2 | 11200 nM (active) | –
c1ccc(NCCSc2nc3ccccc3s2)cc1 | 398 nM (active) | –
O=C(CCCn1c(=S)[nH]c2ccc(Br)cc2c1=O)N1CCN(c2ccccn2)CC1 | 2510 nM (active) | –
O=S1(=O)OC(c2ccc(O)cc2)(c2ccc(O)cc2)c2ccccc21 | – | 28.4% [at 11.4 µM] (inactive)
O=P(O)(CCP(=O)(O)c1ccccc1)c1ccccc1 | – | 2.23% [at 11.4 µM] (inactive)

SMILES | AC50 | activity, negative = inhibition
NCCCc1c(-c2ccccc2)nc(N)[nH]c1=O | – | -12.9% [at 11.4 µM] (inactive)
CC(C)CNC(=O)CCCc1c[nH]c2ccccc12 | 2240 nM (active) | –
N#CC1(Nc2ccc(-c3ccc(NC4(C#N)CCCC4)cc3)cc2)CCCC1 | – | 4.93% [at 11.4 µM] (inactive)
COc1ccc2c(Cl)c(C(=O)NCCCn3ccnc3)sc2c1Cl | 794 nM (active) | –
O=C(Nc1cccc(C(F)(F)F)c1)N(Cc1ccc(Cl)cc1)CC(O)C(F)(F)F (stereo unspecified) | 3980 nM (active) | –
CCN(CC)N=Nc1[nH]nc2nc(C)cc(C)c12 | – | -25.4% (inactive)
O=C1/C(=C/c2cccnc2)SC(=S)N1Cc1ccco1 | 3160 nM (active) | –
CCc1ccc(CSc2nccn2-c2ccccc2)cc1 | 1580 nM (active) | –
O=C(NCC1CCCO1)c1onc(CSc2ccccc2F)c1C(=O)O (stereo unspecified) | – | 37.7% (inactive)
COc1ccc(O[C@H]2C=C[C@@H](c3ccccc3)O[C@@H]2CO/N=C(\C)CCN2CCCCc3nc(C)c(C)cc32)cc1 | 2510 nM (active) | –
CNc1nc(Cl)nc(NC(C)(C)C)n1 | 14100 nM (active) | –
O=C(CCCn1c(=S)[nH]c2cc3c(cc2c1=O)OCO3)N1CCN(c2ccccc2)CC1 | 10000 nM (active) | –
COc1ccc(O[C@H]2C=C[C@@H](c3ccccc3)O[C@@H]2CON=C(C)C)cc1 | – | -28.2% [at 11.4 µM] (inactive)
O=c1cc(N2CCN(c3cccc(Cl)c3)CC2)[nH]c(=O)n1C1CCCCC1 | 2510 nM (active) | –
O=C(O)[C@H]1CN(CCCP(=O)(O)O)CCN1 | – | -8.91% (inactive)
CCN(C(=O)c1cnc(N2CCN(c3ncccn3)CC2)c2ccccc12)c1cccc(Cl)c1 | 251 nM (active) | –
Cc1ccc(-c2cccc(OC(=O)c3ccccc3F)c2)cc1 | 2510 nM (active) | –
Nc1nc(Cl)nc2c1ncn2[C@@H]1O[C@@H](COP(=O)(O)OP(=O)(O)OP(=O)(O)O)[C@@H](O)[C@H]1O | – | 29.1% (inactive)
CC(=O)OC[C@@H]1O[C@@H](O/N=C2/C[C@@H](O)[C@@H](O)[C@@H]3[C@@H]4C(=O)N([C@@H](C)c5ccccc5)C(=O)[C@H]4CC[C@H]23)[C@H](OC(C)=O)[C@H](OC(C)=O)[C@@H]1OC(C)=O | – | -3.3% [at 11.4 µM] (inactive)
Cc1ccc(S(=O)(=O)N[C@H](C(=O)N2CCC(C(=O)NCC(=O)O)CC2)C(C)C)cc1 | – | -10.1% (inactive)
O=C(C[n+]1cccc(NC(=O)c2ccccc2)c1)c1ccc(NC(=O)c2ccccc2)cc1 | 39800 nM (active) | –
O[C@H](CCCN1CCN(c2ncc(F)cn2)CC1)c1ccc(F)cc1 | – | -16.9% (inactive)
CC1=NN(c2ccc(S(=O)(=O)O)cc2)C(=O)/C1=C\c1ccc(Cl)cc1 | – | -11.1% [at 11.4 µM] (inactive)

— PubChem BioAssay AID1851 (National Center for Advancing Translational Sciences (NCATS), 2009)
